Compound activity (PubChem BioAssay)
Shown is part of a subset that was picked to be rich in hits.
CBX7 inh – blocks human CBX7 binding to H3K27me3 peptide; O95931; normalised signal (fraction of DMSO) (no concentration beside the values); AID 1224903; AlphaScreen His6-CBX7 / biotin-H3K27me3 peptide binding; hits give low values; 66,000 tested, 1.1% active; in the data active means normalised signal below about 0.5
Target sequence (O95931 whole entry, looked up): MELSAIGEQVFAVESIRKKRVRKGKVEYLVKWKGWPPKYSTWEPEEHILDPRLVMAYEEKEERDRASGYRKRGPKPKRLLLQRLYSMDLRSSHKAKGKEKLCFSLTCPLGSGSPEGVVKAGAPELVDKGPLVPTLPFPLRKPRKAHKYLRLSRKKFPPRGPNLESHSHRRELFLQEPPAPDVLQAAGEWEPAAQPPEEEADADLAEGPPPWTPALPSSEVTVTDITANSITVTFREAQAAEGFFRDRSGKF
Active calls of the source: *.

SMILES | CBX7 inh
Cc1cc(C)c(NC(=O)CSc2nccn2-c2cccc(Cl)c2)c(C)c1 | 0.88
CCC(C)NC(=O)c1cc(-c2ccc(Cl)cc2)on1 (stereo not drawn) | 1
COc1ccc(C(=O)c2oc3ccccc3c2NC(=O)c2cccc(Cl)c2)cc1 | 1.3
N#Cc1nc(COc2ccc(F)cc2)oc1N1CCCCC1 | 0.42*
CCOc1ccc(Nc2nc(-c3sc(NC(=O)CC)nc3C)cs2)cc1 | 0.43*
Cc1ccccc1C(=O)NCCc1c(C)[nH]c2c(C)ccc(F)c12 | 0.52
O=C1Nc2ccccc2Oc2cc([N+](=O)[O-])cc(Oc3cccc(Cl)c3)c21 | 0.37*
COc1ccc(-c2noc(C(c3ccccc3)c3ccccc3)n2)cc1 | 1.1
COc1ccccc1Nc1ncc(C(=O)NCCCN2CCOCC2)c2ccccc12 | 1.3
Cc1oc(-c2ccc(Cl)cc2)nc1CSCC(=O)NC1CC1 | 1.1
CCOC(CNC(=O)c1ccc2c(c1)NC(=O)CS2)OCC | 1.1
Cc1ccc(CNC(=O)CN2C(=O)COc3ccc(C(C)(C)C)cc32)cc1 | 1.1
COc1ccc(OC)c(NC(=O)c2c(NCc3sccc3C)sc3c2CCCC3)c1 | 0.49*
COc1ccc(-c2nc3cnccn3c2NC2CCCCC2)cc1 | 1.3
Cc1ccc(Nc2nc(-c3ccc(Cl)cc3)cs2)cc1C | 0.77
COc1cccc(Nc2nc(-c3ccccc3F)nc3ccccc23)c1 | 0.33*
COc1ccc(-c2nc3ncc(-c4ccccc4)nn3c2C)cc1 | 1.3
c1ccc(-c2csc(Nc3ccccn3)n2)cc1 | 0.97
Cc1cccc(NC(=O)CSc2nnc(CNC(=O)c3c(F)cccc3Cl)o2)c1 | 1.1
CCCCN(C)CCCNC(=O)c1cc(Nc2ccc(OC)c(OC)c2)nc2ccccc12 | 0.74
O=C(O)CC12CC3CC(CC(Br)(C3)C1)C2 | 0.78
Clc1ccc(-c2csc(Nc3ccc4ccccc4c3)n2)cc1Cl | 0.59
COc1cc(Nc2nc(-c3ccc(Cl)cc3)cs2)c(OC)cc1Cl | 1
CCOC(=O)c1nnn(-c2nonc2N)c1CN1CCC(C(=O)OCC)CC1 | 0.96
CC1CCN(S(=O)(=O)c2ccc(C(=O)Nc3nc(-c4ccccn4)cs3)cc2)CC1 | 0.96
SMILES | CBX7 inh
N#Cc1nc(COc2ccc(Cl)cc2)oc1N1CCN(Cc2ccccc2)CC1 | 0.71
CCCCN1CCCc2cc(CN(CCCN3CCOCC3)C(=O)Nc3ccccc3)ccc21 | 0.53
COc1ccc(-c2nc3ccccc3n2Cc2cccc(C)c2)cc1 | 1
CC(C)C(=O)N1c2ccccc2NC2=C(C(=O)CCC2)C1c1ccccc1 (stereo not drawn) | 1.1
CCCCn1cnc2cc(NCc3cccc(OC)c3OC)ccc21 | 0.54
c1ccc(-c2nnc3sc(-c4ccccn4)nn23)cc1 | 0.8
O=C(NCc1ccc2c(c1)OCO2)[C@H](Cc1ccccc1)N1Cc2ccccc2C1=O | 0.44*
O=C(Nc1nc(-c2ccncc2)cs1)c1ccc(S(=O)(=O)N2CCCCC2)cc1 | 1
CCCN1CCN(CCCNC(=O)COc2ccc3c(c2)C(=O)CC(C)(C)O3)CC1 | 0.52
O=C(CN1N=C(c2ccccc2)CCC1=O)NCCCN1CCC(Cc2ccccc2)CC1 | 1.1
Cc1ccn2c(-c3csc(Nc4cccc(C(=O)O)c4)n3)c(C)nc2c1 | 0.79
Cc1ccc(-n2ncc3c(NCc4cccnc4)ncnc32)c(C)c1 | 1
COc1cc(OC)cc(-c2nnc(NC(=O)c3ccc(S(=O)(=O)N4CCCC(C)C4)cc3)o2)c1 (stereo not drawn) | 1.1
O=C(NCCCn1ccnc1)c1cc(-c2ccc(Cl)c(Cl)c2)on1 | 0.89
COc1ccc(-c2nc(-c3ccccc3)c(-c3ccc(Sc4ccccc4)cc3)[nH]2)cc1 | 0.52
Cc1ccc(CNC(=O)CN2C(=O)COc3ccc(Cl)cc32)cc1 | 1.4
COCc1cc(CN2CCC(C)CC2)c(O)c2ncccc12 | 0.0039*
COc1ccc(-c2nc(-c3ccccc3)c(-c3ccc(Oc4ccccc4)cc3)[nH]2)cc1 | 0.47*
CCCCN(C)S(=O)(=O)c1ccc(C(=O)Nc2nnc(-c3ccc(Cl)s3)o2)cc1 | 0.98
Nc1nonc1-n1nnc(C(=O)O)c1CSc1nc2ccccc2o1 | 0.018*
CC1CCc2oc3ccc(NS(=O)(=O)c4cccs4)cc3c2C1 (stereo not drawn) | 0.64
CCOc1cc2c(cc1OCC)C1C(C(=O)NCCCOC)c3ccccc3C(=O)N1CC2 (stereo not drawn) | 1.2
Cc1ccc(C)c(-c2csc(Nc3ncccn3)n2)c1 | 1
O=C(Nc1ccc(F)cc1)C1CC(=O)N(c2ccc(Cl)cc2)C1 (stereo not drawn) | 0.99
COc1ccc(Nc2cc(C(=O)NC3CCCCC3C)c3ccccc3n2)cc1OC (stereo not drawn) | 0.84
SMILES | CBX7 inh
Cc1ccc(-c2nc(Nc3ccc(Cl)cc3)sc2CC(=O)O)cc1 | 0.94
Cc1ccc(NC(=O)Cc2cc3ccccc3n2Cc2ccccc2)cc1 | 1.1
COc1ccccc1-c1nnc(NC(=O)c2ccc(S(=O)(=O)N3CCCC3)cc2)o1 | 0.62
CCc1cc(-c2[nH]ncc2-c2ccc3c(c2)OCCO3)c(O)cc1OC | 0.38*
Cc1oc(-c2ccccc2F)nc1CS(=O)(=O)CC(=O)N1CCN(c2ccccc2F)CC1 | 0.99
CCCCN(C)S(=O)(=O)c1ccc(C(=O)Nc2nnc(CC)o2)cc1 | 0.39*
Cc1ccc(Nc2c(-c3c[nH]c4ccccc34)nc3ccc(Br)cn23)cc1 | 0.49*
COc1ccc(Nc2c(-c3ccccn3)nc3ccc(Br)cn23)cc1 | 0.84
COc1ccc(-c2nc(-c3ccccc3)c(-c3ccccc3)[nH]2)cc1O | 0.92
CC(C)(C)C(=O)NCCc1nc2ccccc2n1Cc1c(F)cccc1Cl | 0.94
Cc1nnc(Nc2cccc(O)c2)c2ccccc12 | 1
c1ccc(Oc2ccc(-c3[nH]c(-c4ccccc4)nc3-c3ccccc3)cc2)cc1 | 0.47*
COc1cc(OC)c(NC(=O)c2cnn(-c3ccc(F)cc3)c2C2CCNCC2)cc1Cl | 0.95
Cc1ccc2c(c1)N(CCC(=O)NCc1ccccn1)C(=O)CO2 | 0.34*
CC(C)(C)n1cnc2cc(NCc3cccc(Br)c3)ccc21 | 0.75
COc1ccccc1OCc1nc2ccccc2n1Cc1ccccc1 | 1.1
COc1cccc(NC(=O)CN(c2ccc(C(C)C)cc2)S(=O)(=O)c2c(C)nn(C)c2C)c1 | 0.94
Cc1cccc(OCc2nc(C#N)c(NCCc3ccccc3)o2)c1 | 0.67
CCOCCCNC(=O)c1ccc2c(c1)N=C(C)c1c(C)ccc(C)c1S2 | 0.94
COc1cc(C)c(S(=O)(=O)NCCc2c(C)[nH]c3ccc(F)cc23)cc1C | 0.95
NC(=O)c1oc2ccccc2c1NC(=O)c1ccc(S(=O)(=O)N2CCCC2)cc1 | 1
CCC(=O)N1CCc2cc(S(=O)(=O)Nc3ccc(C(C)C)cc3)ccc21 | 1
COc1ccc(S(=O)(=O)NCCc2c(C)[nH]c3ccc(Br)cc23)cc1C | 0.57
Cc1ccc(OCCn2c(/C=C/c3ccccc3)nc3ccccc32)cc1 | 1.4
CC1CCCCN1S(=O)(=O)c1ccc(C(=O)Nc2nnc(C3CC3)o2)cc1 (stereo not drawn) | 0.00088*
CCOC(=O)c1cc(-c2ccccc2)n(CCC(=O)Nc2ccc(OC)cc2)c1C | 0.96
Cc1ccc(NC(=O)c2c(-c3ccccc3)noc2C)c(Cl)c1 | 1.1
CC1CCCC(NC(=O)C2c3ccccc3C(=O)N2Cc2ccc(F)cc2Cl)C1C (stereo not drawn) | 1
